ChEMBL document CHEMBL1961873, “Compounds: GSK PKIS; Assays: Nanosyn kinase panel” (2012)
Values joined by “and” are separate entries in the source; they are usually repeats but may differ in a detail not shown here. Equal entries are not always repeated.

What was measured:
[1] = molecular target: Serine/threonine-protein kinase PAK 6 (Homo sapiens) (UniProt Q9NQU5); conditions: at 1 µM;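 also: values are mean percent inhibition of PAK6 kinase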
[2] = test system: Tyrosine-protein kinase ABL1 (Homo sapiens), P00519 [E255K]; conditions: at 0.1 µM
[3] = test system: Tyrosine-protein kinase ABL1 (Homo sapiens), P00519 [E255K]; conditions: at 1 µM
[4] = test system: Tyrosine-protein kinase ABL1 (Homo sapiens), P00519 [H396P]; conditions: at 0.1 µM
[5] = test system: Tyrosine-protein kinase ABL1 (Homo sapiens), P00519 [H396P]; conditions: at 1 µM
[6] = test system: Tyrosine-protein kinase ABL1 (Homo sapiens), P00519 [M351T]; conditions: at 0.1 µM
[7] = test system: Tyrosine-protein kinase ABL1 (Homo sapiens), P00519 [M351T]; conditions: at 1 µM
[8] = test system: Tyrosine-protein kinase ABL1 (Homo sapiens), P00519 [Q252H]; conditions: at 0.1 µM
[9] = test system: Tyrosine-protein kinase ABL1 (Homo sapiens), P00519 [Q252H]; conditions: at 1 µM
[10] = test system: Tyrosine-protein kinase ABL1 (Homo sapiens), P00519 [T315I]; conditions: at 0.1 µM
[11] = test system: Tyrosine-protein kinase ABL1 (Homo sapiens), P00519 [T315I]; conditions: at 1 µM
[12] = test system: Tyrosine-protein kinase ABL1 (Homo sapiens), P00519 [Y253F]; conditions: at 0.1 µM
[13] = test system: Tyrosine-protein kinase ABL1 (Homo sapiens), P00519 [Y253F]; conditions: at 1 µM
[14] = molecular target: Tyrosine-protein kinase ABL1 (Homo sapiens) (UniProt P00519); conditions: at 0.1 µM
[15] = molecular target: Tyrosine-protein kinase ABL1 (Homo sapiens) (UniProt P00519); conditions: at 1 µM
[16] = molecular target: ALK tyrosine kinase receptor (Homo sapiens) (UniProt Q9UM73); conditions: at 0.1 µM
[17] = molecular target: ALK tyrosine kinase receptor (Homo sapiens) (UniProt Q9UM73); conditions: at 1 µM
[18] = molecular target: Tyrosine-protein kinase ABL2 (Homo sapiens) (UniProt P42684); conditions: at 0.1 µM
[19] = molecular target: Tyrosine-protein kinase ABL2 (Homo sapiens) (UniProt P42684); conditions: at 1 µM
[20] = molecular target: Tyrosine-protein kinase receptor UFO (Homo sapiens) (UniProt P30530); conditions: at 0.1 µM;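 also: values are mean percent inhibition of AXL from the GSK PKIS screen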
Chain of Tyrosine-protein kinase receptor UFO (Homo sapiens) (P30530 whole entry): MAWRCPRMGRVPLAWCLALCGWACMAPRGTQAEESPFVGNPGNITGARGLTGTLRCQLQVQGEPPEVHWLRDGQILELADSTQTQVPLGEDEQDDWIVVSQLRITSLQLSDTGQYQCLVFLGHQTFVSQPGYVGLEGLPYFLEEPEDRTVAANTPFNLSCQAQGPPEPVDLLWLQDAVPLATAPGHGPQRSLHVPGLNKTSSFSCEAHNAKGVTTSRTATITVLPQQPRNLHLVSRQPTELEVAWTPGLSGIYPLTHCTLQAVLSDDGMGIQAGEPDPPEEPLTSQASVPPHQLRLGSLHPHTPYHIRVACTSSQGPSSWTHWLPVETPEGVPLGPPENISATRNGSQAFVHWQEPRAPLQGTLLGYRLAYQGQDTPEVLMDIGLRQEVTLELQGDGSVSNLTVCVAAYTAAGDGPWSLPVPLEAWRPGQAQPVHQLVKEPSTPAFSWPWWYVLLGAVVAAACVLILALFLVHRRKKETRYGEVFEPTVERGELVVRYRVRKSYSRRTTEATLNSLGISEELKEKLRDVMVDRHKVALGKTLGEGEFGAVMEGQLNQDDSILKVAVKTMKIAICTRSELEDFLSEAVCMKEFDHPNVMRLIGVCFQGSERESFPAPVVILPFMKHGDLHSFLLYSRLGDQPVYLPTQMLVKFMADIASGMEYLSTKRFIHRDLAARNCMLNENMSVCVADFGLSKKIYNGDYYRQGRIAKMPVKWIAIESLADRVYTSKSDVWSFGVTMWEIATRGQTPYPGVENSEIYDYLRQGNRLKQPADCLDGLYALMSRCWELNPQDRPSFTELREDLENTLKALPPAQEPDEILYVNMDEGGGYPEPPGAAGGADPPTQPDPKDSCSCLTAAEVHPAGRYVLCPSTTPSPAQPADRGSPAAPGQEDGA

Chain of Serine/threonine-protein kinase PAK 6 (Homo sapiens) (Q9NQU5 whole entry, looked up): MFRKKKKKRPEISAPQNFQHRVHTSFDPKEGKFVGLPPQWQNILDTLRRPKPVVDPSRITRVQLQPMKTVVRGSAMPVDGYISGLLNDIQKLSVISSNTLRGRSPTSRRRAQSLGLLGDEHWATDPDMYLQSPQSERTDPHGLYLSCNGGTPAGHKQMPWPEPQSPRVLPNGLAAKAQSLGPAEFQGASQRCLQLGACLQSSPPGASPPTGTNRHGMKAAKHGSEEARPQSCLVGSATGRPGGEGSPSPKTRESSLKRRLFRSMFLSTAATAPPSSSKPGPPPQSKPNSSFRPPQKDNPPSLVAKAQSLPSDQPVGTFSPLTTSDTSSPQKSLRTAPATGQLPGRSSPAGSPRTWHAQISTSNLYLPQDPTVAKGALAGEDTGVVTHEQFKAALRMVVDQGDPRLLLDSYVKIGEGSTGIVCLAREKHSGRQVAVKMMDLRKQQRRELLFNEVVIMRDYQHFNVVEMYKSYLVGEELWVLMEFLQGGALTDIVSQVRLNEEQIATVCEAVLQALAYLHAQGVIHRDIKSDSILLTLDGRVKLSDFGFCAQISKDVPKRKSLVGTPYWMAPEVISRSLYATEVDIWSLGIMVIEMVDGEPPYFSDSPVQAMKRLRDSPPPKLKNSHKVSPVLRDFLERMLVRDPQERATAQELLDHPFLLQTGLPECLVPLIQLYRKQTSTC
Chain of ALK tyrosine kinase receptor (Homo sapiens) (Q9UM73 19-1620 limits assumed): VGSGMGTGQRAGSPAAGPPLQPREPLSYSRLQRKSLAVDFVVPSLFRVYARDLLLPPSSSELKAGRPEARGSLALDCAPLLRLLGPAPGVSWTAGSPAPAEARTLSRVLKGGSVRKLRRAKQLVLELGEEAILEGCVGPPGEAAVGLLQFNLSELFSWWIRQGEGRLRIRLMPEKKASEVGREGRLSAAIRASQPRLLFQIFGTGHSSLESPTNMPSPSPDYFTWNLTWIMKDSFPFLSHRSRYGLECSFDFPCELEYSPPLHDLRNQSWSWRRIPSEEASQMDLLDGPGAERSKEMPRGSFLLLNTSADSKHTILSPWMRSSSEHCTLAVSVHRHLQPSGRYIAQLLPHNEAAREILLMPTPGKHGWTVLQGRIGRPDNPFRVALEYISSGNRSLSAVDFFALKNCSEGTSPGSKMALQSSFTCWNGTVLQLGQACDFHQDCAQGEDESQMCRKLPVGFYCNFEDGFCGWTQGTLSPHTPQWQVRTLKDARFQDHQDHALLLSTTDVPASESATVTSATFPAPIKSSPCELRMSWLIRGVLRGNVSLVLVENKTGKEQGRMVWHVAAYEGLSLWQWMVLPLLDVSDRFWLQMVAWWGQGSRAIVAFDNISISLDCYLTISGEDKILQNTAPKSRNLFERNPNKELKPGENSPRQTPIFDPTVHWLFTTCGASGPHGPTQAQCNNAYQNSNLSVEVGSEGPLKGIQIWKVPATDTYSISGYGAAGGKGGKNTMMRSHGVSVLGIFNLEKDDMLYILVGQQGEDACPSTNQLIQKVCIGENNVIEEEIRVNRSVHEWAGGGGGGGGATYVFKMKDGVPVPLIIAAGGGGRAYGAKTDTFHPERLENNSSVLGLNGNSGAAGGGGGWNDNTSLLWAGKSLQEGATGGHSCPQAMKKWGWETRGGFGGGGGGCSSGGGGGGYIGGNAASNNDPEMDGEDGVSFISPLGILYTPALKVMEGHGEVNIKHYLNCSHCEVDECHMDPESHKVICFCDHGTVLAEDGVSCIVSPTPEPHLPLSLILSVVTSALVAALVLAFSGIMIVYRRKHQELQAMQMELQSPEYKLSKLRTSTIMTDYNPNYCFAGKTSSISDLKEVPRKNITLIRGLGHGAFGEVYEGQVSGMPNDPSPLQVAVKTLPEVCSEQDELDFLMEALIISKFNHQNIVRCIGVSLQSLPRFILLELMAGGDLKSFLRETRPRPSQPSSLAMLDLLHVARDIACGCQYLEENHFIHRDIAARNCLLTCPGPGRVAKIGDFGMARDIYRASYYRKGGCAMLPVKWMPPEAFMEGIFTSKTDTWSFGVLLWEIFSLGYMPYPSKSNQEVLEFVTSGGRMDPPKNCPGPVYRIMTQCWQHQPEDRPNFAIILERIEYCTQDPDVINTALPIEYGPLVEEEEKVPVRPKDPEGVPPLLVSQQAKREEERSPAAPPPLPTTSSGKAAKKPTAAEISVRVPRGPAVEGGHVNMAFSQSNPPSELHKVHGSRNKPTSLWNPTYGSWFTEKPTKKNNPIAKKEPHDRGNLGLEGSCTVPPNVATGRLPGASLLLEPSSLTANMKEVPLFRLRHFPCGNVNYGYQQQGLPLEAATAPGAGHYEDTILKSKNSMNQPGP
Chain of Tyrosine-protein kinase ABL2 (Homo sapiens) (P42684 whole entry): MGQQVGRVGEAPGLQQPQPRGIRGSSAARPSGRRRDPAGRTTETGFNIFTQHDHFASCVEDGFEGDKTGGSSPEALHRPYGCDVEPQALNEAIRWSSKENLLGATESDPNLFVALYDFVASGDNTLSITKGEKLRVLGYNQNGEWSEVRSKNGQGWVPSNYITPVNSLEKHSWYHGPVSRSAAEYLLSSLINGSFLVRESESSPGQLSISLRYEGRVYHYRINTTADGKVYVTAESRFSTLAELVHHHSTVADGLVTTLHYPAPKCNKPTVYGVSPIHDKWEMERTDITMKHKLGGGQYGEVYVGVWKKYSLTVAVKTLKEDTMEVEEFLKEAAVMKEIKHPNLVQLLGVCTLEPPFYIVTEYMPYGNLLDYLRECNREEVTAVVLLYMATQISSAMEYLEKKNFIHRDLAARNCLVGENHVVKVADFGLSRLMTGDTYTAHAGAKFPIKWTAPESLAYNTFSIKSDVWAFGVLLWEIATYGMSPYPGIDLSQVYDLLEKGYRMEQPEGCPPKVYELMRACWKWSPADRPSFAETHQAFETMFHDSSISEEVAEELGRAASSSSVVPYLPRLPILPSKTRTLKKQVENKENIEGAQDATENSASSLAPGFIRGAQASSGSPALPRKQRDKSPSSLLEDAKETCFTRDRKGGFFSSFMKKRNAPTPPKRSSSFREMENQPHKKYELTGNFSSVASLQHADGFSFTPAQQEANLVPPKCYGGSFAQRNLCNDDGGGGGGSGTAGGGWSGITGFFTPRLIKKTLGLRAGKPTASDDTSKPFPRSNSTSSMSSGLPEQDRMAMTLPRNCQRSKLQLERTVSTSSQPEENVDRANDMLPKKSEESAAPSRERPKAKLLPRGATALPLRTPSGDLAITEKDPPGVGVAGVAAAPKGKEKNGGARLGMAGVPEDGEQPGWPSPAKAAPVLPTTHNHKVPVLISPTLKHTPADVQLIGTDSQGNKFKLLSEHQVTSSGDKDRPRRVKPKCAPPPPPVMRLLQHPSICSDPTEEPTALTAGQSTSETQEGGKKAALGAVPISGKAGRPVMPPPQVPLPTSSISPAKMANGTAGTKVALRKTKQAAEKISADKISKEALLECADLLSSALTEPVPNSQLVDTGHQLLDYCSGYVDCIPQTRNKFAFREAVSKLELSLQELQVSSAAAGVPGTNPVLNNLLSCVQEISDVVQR

| Compound | inhibition [1] | inhibition [2] | inhibition [3] | inhibition [4] | inhibition [5] | inhibition [6] | inhibition [7] | inhibition [8] | inhibition [9] | inhibition [10] | inhibition [11] | inhibition [12] | inhibition [13] | inhibition [14] | inhibition [15] | inhibition [16] | inhibition [17] | inhibition [18] | inhibition [19] | inhibition [20] |
| --- | --- | --- | --- | --- | --- | --- | --- | --- | --- | --- | --- | --- | --- | --- | --- | --- | --- | --- | --- | --- |
| CN1CCC(n2cnc(-c3ccc(F)cc3)c2-c2ccnc(NCCO)n2)CC1 | -2.04% | 2.22% | 5.59% | 3.64% | 6.05% | 0.67% | 7.5% | 5.69% | 4.05% | 3.06% | 6.42% | 2.79% | 4.11% | 3.67% | 6.5% | 3.71% | 5.43% | 3.07% | 2.99% | -4.58% |
| CC1=C(C(=O)Nc2ccc3[nH]ncc3c2)C(c2ccc(F)cc2)N=C(c2ccc(C(F)(F)F)nc2)N1 (stereo not given) | 1.5% | 2.72% | 3.5% | 2.21% | 1.95% | 1.43% | 3.71% | 1.86% | 3.9% | 1.97% | 2.27% | 3.86% | 2.79% | 3.97% | 10.4% | 4.23% | 4.29% | 3.72% | 8.41% | -1.91% |
| CNC(=O)c1ncccc1Nc1nc(Nc2cc3c(cc2OC)CCCN3C(=O)CN(C)C)nc2[nH]ccc12 | 3.38% | 2.91% | 2.97% | 2.6% | 2.23% | 1.84% | 0.31% | 3.06% | 3.95% | 3.72% | 2.23% | 3.84% | 3.74% | 4.98% | 7.6% | 94.4% | 90.8% | 2.06% | 5.83% | 10.8% |
| COc1cc(N2CCN(C(C)C)CC2)ccc1Nc1nc(Nc2cccc(F)c2C(=O)O)c2cc[nH]c2n1 | -0.16% | 3.61% | 5.65% | 1.72% | 3.69% | 1.07% | 2.29% | 4.74% | 5.16% | 3.83% | 7.98% | 4.3% | 5.73% | 5.38% | 5.63% | 68.1% | 80.7% | 4.02% | 5.35% | 2.71% |
| FC(F)(F)CNc1nccc(-c2cnn3ncccc23)n1 | -2.36% | 6.33% | 1.46% | 2.61% | 2.38% | 0.25% | 0.76% | 1.08% | 1.59% | 0.06% | 0.38% | 0.37% | 2.04% | 1.87% | 4% | 2.79% | 3.31% | 0.3% | 3.29% | -3.79% |
| COc1cccc(-n2ncc3c(N/N=C/c4ccc(C(=O)NCCN(C)C)cc4)ncnc32)c1 | 12.9% | 92.1% | 94.7% | 93.9% | 95% | 92.3% | 95.5% | 94.2% | 95.4% | 84.6% | 95% | 93.3% | 94.5% | 81.7% | 83.1% | 3.26% | 8.56% | 73.3% | 82% | 3.3% |
| COc1ccc(Nc2ncc(-c3ccccc3)o2)cc1OC | -2.99% | 4.59% | 32.7% | 10.7% | 53.6% | 10.2% | 56.2% | 7.95% | 44.7% | 1.08% | 18.9% | 11.1% | 54.3% | 7.03% | 58% | 1.69% | 4.78% | 9.21% | 57.1% | 0.18% |
| Cn1c(-c2nonc2N)nc2cnccc21 | 0.39% | 2.74% | 1.01% | 2.83% | 2.87% | 1.44% | 2.81% | 2.07% | 1.71% | 0.03% | 1.83% | 4.55% | 0.38% | 4% | 4.6% | 1.93% | 3.93% | 2.62% | 7.75% | -6.37% |
| CN(c1ccc(NC(=O)NCCN2CCOCC2)cc1)c1ccnc(Nc2ccc(CS(C)(=O)=O)cc2)n1 | 9.1% | 2.54% | 14.2% | 4.8% | 26.3% | 3.59% | 36.8% | 8.57% | 39.3% | 6.6% | 30.3% | 6.51% | 22.1% | 4.29% | 21.8% | 2.33% | 5.11% | 6.09% | 36% | -1.83% |
| CS(=O)(=O)CCNCc1ccoc1-c1ccc2ncnc(Nc3ccc(OCc4ccccc4)cc3)c2c1 | -2.12% | -3.3% | 0.24% | 0.81% | -0.01% | 0.87% | -0.25% | 1.54% | 1.56% | 1.58% | 0.75% | 0.71% | -0.62% | 2.05% | 0.92% | -0.16% | 1.21% | 1.41% | 3.46% | -0.99% |
| Nc1nonc1-c1nc2cnccc2n1C1CC1 | 7.32% and -5.94% | 2.67% and 0.93% | 3.5% and 4.4% | 2.21% and 2.04% | 0.55% and 1.2% | 0.52% and -0.88% | -0.96% and 2.63% | 4.06% and 0.83% | 3.65% and 2.84% | 2.85% and 1.97% | 2.56% and 3.11% | 3.83% and 3.92% | 4.12% and 4.54% | 5.16% and -2.65% | 8.03% and 2.25% | 2.63% and -1.89% | 5.84% and 0.48% | 3.44% and -2.1% | 5.37% and -2.96% | -7.63% and -3.39% |
| CCN1CCC(C(=O)Nc2n[nH]c3nnc(-c4cccc(F)c4F)cc23)CC1 | -6.98% | -0.54% | 0.15% | 0.08% | -0.56% | -0.54% | -0.16% | -1.28% | -1.04% | 0.53% | 1.7% | -0.98% | -1.38% | 0.49% | 0.51% | 0.15% | 1.71% | 1.05% | 1.43% | 1.6% |
| N#Cc1cccc(Nc2ncc(-c3ccccc3)o2)c1 | -3.46% | 1.93% | 13.5% | 4.61% | 26.9% | 2.88% | 27.1% | 3.25% | 21.2% | 2.21% | 10.4% | 4.28% | 21.7% | 3.9% | 20.6% | 1.63% | 2.63% | 4.38% | 20.3% | -2.1% |
